# Measurements taken from the supplement of paper PMC10338343.
# ± gives the standard deviation. In all, about 5,500 sequences were measured (“pre-steady-state target cleavage rate”: median about 0.1, highest 2% from about 0.64 on). Many of the other results were omitted from the sample, so the highest values are more common in it than they were.
# Test system: MIWI (PIWIL1) piRISC loaded with piRNA #2 (30 nt)
# Test: pre-steady-state target cleavage rate (min^-1); MIWI and MILI are mouse PIWI proteins and EfPiwi is from a freshwater sponge; tags in brackets are library labels; higher = faster piRNA-guided slicing of the target
# Conditions: guide: piRNA #2 5'p-UUAGGUAACCCAGUAGAUCCAGAGGAAUUC; auxiliary factor: 500 nM mouse GTSF1
# How it was run: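 In Cleave-'n-Seq, a transcribed, DNA-blocked target RNA library (0.1 nM) was combined with 1 nM active affinity-purified piRISC bearing one synthetic guide, with or without 500 nM GTSF1 partner protein. Reactions ran in HEPES–potassium acetate buffer at 33 °C for 0–8 or 0–960 min. Uncleaved targets were sequenced and normalised to depth and to weakly complementary targets, three trials were pooled, and k3 was capped at 0.0001 min^-1. The pre-steady-state cleavage rate was obtained by fitting a burst-and-steady-state model.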
row,Sequence,pre-steady-state target cleavage rate
1,CUAUUCCUCUCGAUCUACUGGGUUACCUUA,0.583 ± 0.056
2,CUAUUCCUCUGGAUUCUACUGGGUUACCUAA,0.346 ± 0.047
3,CUAUUCCUCUGGAUCUACUCCGUUACCUAA,0.0198 ± 0.0061
4,CUUAUCCUCUGGAUCUACUGGGUUACGUUA,0.469 ± 0.07
5,CUAUACCUCUGGAUCUACUGCGUUACCUAA,0.732 ± 0.066
6,CUUAAGGACAGCAUCUACUGGGUUACCUAA,0.00648 ± 0.0035
7,CUUAAGCUCUGGAUCUACUGGGUUACCUAG [g2:g24:cont:t1G],0.0755 ± 0.013
8,CUAUACCUCUGGUUCUACUGGGUUACCUAA,0.696 ± 0.053
9,CUAUUCCUCUGGAUCUACUGGGUUACGUAA,0.63 ± 0.047
10,CUUAACCUCUGGAUCUACUGGGUAAGCUAA,0.05 ± 0.0099
11,CUUAAGGAGUGGAUCUACUGGGUUACCAUA,0.0428 ± 0.015
12,GAAUUCCUCUCGAUCUUCUGGGUUACCUAA,0.62 ± 0.064
13,GAAUUCCACUGGAUCUACUGCGUUACCUAA,0.744 ± 0.063
14,CAAUUCCUCUGGAACUACUCGGUUACCUAA,0.157 ± 0.022
15,CUUAAGGAGUGGAACUACUGGGUUACCUAA,0.0357 ± 0.024
16,CAAUACCUCUGGAUCUACUGCGUUACCUAA,0.488 ± 0.063
17,CAAAUCCUCUCGAUCUACUGGGUUACCUAA,0.641 ± 0.05
18,CUAUAUCCUCUGGAUCUACUGGGUUACCUAA,0.352 ± 0.071
19,GAAUUCCUCUGGAUCUACUCGCUUACCUAA,0.00392 ± 0.0028
20,CAAUUCCUCUGGUUCUACUGGGUUACCUUA,0.475 ± 0.066
21,CUAUUACCUCUGGAUCUACUGGGUUACCUAA,0.227 ± 0.041
22,CUUAAGGUCUGGAUCUACUGGGUUUGCUAA,0.0859 ± 0.018
23,CUUAUCCUCUGGAUCUACUGCGUUACCUAA,0.498 ± 0.055
24,CUUUUCCGUCUGGAUCUACUGGGUUACCUAA,0.385 ± 0.039
25,CUUAAGGAGAGCGAUCUACUGGGUUACCUAA,0.00514 ± 0.003

row,Sequence,pre-steady-state target cleavage rate
1,CAAUUCCUCUUGAUCUACUGGGUUACCUAA,0.866 ± 0.044
2,CUUAUCCUCUGGAUCUACUCCGUUACCUAA,0.021 ± 0.009
3,CAAUUCCUCUGGUCUACUGGGUUACCUAA,0.369 ± 0.088
4,GAAUUCCUCCGGAUCUACUGGGUUACCUAA,0.407 ± 0.058
5,CUUAUCCUCUGGUUCUACUGCGUUACCUAA,0.455 ± 0.04
6,CAAUUCCUCUGGUUCUACUGGGUUUCCUAA,0.951 ± 0.36
7,GAAUUCCUCUGGAACUAGUGGGUUACCUAA,0.221 ± 0.027
8,CAAUUCCUCUCGAUCAACUGGGUUACCUAA,0.721 ± 0.053
9,CAAUUCCUCUGGAAGUACUGGGUUACCUAA,0.651 ± 0.044
10,CUUAAGGUCUGGAUCAACUGGGUUACGUAA,0.293 ± 0.039
11,CUUAAGGUCUGGAUCUACUGCGUUACCAAA,0.109 ± 0.029
12,CAAUUCCUCUGGCAUCUACUGGGUUACCUAA,0.636 ± 0.17
13,CUUAACCUCUGGAUCUACUGGGUUACUAA,0.116 ± 0.018
14,CUUAUCCUCUCGAUCUACUGGGUUACCAAA,0.542 ± 0.041
15,CUUAUCCUCUGGAUCUACUGGGUUAACUAA,0.407 ± 0.071
16,CUUUUCCUCUGGAUCUACUGUGUUACCUAA,0.751 ± 0.048
17,CAAUUCCUCUGGAUCUACAGGGUUAGCUAA,0.157 ± 0.054
18,CAAUUCCUUGGAUCUACUGGGUUACCUAA,0.45 ± 0.061
19,CUUAUCCUCUGGAUCUACUGGGAUUCCUAA,0.103 ± 0.04
20,CUAUUCCUCUGGGAUCUACUGGGUUACCUAA,0.514 ± 0.042
21,CUUAAGGAGUGGAUCUACUGGGUUACCGAA,0.0437 ± 0.018
22,GAAUUCCUCUGGAUCUACUGGGUUACAUAA,0.64 ± 0.057
23,CUUAUCCUGUGGAUCUACUGGGUUACCAAA,0.166 ± 0.038
24,CUUAUCCUCUGGAUCUACUCGGUUACCUAA,0.0981 ± 0.018
25,CAAUUCCUCUGGAUCUACUGAGGUUACCUAA,0.00648 ± 0.0048

row,Sequence,pre-steady-state target cleavage rate
1,CAAUUGCUCUGGAUCUACUGGGUUACCAAA,0.429 ± 0.071
2,CUAUUCCUCUGCAUCUACUGGGUUACCUAA,0.463 ± 0.04
3,CAAUUCCUGUGGAUCUACUGGGUUACGUAA,0.428 ± 0.075
4,GAAUUCCUCAGGUUCUACUGGGUUACCUAA,0.539 ± 0.049
5,GAAUUCCUCGGAUCUACUGGGUUACCUAA,0.432 ± 0.08
6,CAAUUCCUCUGGAUCUACUGGGUAACCUAA,0.263 ± 0.049
7,GAAUUCCUCUGGAUCUACUGUGUUACCUAA,0.673 ± 0.06
8,CUAUACCUCUGGAUCUACUGGGUUACCUAA,0.544 ± 0.084
9,CAAUUCCUCUUGGAUCUACUGGGUUACCUAA,0.358 ± 0.046
10,GAAUACCUCUGGAUGUACUGGGUUACCUAA,0.251 ± 0.044
11,CUUUUCCUCUGGAUCUACUGGGUUACGUUA,0.374 ± 0.044
12,CUUAUCCUCUGGAUCUUCUGGGUUACGUAA,0.45 ± 0.055
13,CUAUUCCUCUGGUUCUACUGGGUUACCUUA,0.371 ± 0.057
14,CUUAUCCUCUGGAUCUUCUGGGAUACCUAA,0.144 ± 0.025
15,CUAUUCCACUGGAUCUACUGCGUUACCUAA,0.542 ± 0.056
16,GAAUUCCUCUGGAUCUUCUGGGUUACCUAA,0.274 ± 0.047
17,GAAUUCCUCUGGUUCUACUGGGUUUCCUAA,0.923 ± 0.3
18,CUUAAGCUCUGGAUCUACUGGGUAACCAAA,0.0234 ± 0.0094
19,CUUAAGGAGUGGAUCUACACCGUUACCUAA,0.0034 ± 0.0022
20,CUUAACCUCUGGAACUACUGGGUUAGCUAA,0.103 ± 0.016
21,GAAUUCCUCAGGAUCUACUGGGUUACCUAA,0.483 ± 0.048
22,GAAUUCCUCUGGAUCUACUGGUGUUACCUAA,0.0068 ± 0.0031
23,CUUUUCCUCUCGAUCUACUGGGUUACCUUA,0.539 ± 0.05
24,GAAUUCCUCUGGUUCUACUGGGUUACCUAA,0.678 ± 0.042
25,CUAUUCCUCUGGAUCAACUGGGUUACCUAA,0.44 ± 0.051
